Here are results for 31 molecules from PubChem BioAssay.

Values without a mark were called inactive. The source made the active and inactive calls. Cut-off read from the data, not from the text of the source, unless noted: active = inhibition above about 30%; inactive = the rest.

Assay [1] has as its target Nuclear receptor coactivator 3 (Homo sapiens) (UniProt Q9Y6Q9). Briefly: NCOA3 GAL4-fusion reporter inhibition – cell-based, luminescence, quadruplicate, confirmation (AID 588792;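 active = mean inhibition over 43.08%, the solvent-only control mean plus 3 SD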;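 note: 0% = DMSO treated cells and 100% = gossypol at 36 µM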). To be noted: HEK293 GAL4-SRC3 luciferase reporter, at 3.6 µM, stronger effect = higher value.
For assay [2], the system named is transactivating tegument protein VP16 (Human herpesvirus 1), Gal4-VP16 luciferase reporter. Nature of the assay: repression of VP16-driven luciferase reporter – cell-based, luminescence, high throughput, counter-screen for SRC3 inhibitor project (AID 588794). To be noted: mammalian cells, at 3.6 µM, stronger effect = higher value.

Chain of Nuclear receptor coactivator 3 (Homo sapiens) (Q9Y6Q9 whole entry, looked up, the tested form may be a part): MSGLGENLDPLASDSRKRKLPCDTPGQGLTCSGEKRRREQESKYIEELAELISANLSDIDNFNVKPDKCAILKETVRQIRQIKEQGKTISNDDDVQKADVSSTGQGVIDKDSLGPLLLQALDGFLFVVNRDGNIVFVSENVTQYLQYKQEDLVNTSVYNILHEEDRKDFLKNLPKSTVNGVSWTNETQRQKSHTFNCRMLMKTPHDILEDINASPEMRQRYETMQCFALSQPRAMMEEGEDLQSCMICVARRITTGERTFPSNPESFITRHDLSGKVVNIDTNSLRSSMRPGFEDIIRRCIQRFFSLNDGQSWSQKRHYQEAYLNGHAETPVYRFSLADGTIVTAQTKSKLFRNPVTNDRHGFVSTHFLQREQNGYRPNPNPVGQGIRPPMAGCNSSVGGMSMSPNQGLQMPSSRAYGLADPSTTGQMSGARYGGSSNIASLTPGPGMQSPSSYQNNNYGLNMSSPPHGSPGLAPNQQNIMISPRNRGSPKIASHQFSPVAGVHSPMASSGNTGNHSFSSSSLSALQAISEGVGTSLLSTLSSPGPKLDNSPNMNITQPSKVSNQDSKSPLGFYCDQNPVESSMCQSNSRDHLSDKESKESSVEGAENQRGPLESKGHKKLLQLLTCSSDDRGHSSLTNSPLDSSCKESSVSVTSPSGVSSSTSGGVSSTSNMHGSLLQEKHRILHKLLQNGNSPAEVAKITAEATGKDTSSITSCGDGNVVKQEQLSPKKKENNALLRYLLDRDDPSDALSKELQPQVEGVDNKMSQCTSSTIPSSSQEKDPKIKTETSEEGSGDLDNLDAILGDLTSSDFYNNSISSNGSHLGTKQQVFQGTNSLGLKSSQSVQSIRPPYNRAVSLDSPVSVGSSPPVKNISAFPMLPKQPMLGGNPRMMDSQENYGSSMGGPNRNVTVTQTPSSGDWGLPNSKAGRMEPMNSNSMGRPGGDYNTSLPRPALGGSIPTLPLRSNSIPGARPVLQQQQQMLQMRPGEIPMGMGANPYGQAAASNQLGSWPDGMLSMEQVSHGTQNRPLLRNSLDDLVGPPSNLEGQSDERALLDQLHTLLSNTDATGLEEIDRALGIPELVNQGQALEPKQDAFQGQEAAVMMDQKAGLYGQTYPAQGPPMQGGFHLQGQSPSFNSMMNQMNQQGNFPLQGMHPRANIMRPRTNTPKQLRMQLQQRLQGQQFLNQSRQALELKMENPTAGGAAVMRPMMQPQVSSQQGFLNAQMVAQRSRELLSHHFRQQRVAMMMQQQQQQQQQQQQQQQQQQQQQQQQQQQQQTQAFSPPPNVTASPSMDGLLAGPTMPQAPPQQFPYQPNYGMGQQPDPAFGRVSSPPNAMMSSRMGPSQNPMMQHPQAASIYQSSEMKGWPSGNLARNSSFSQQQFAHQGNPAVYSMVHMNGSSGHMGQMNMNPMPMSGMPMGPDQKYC

Take `COc1cc(/C=C2\SC(=S)N(CCC(=O)NC3CCCC3)C2=O)cc(OC)c1OC`: the inhibition in assay [1] is -4.46%; in assay [2], 9.3%.
The like results for `COc1cc(C(F)(F)F)c(C(=O)N(C)Cc2cc(Cl)cc(Cl)c2)cn1` were, in that order, -10.3% and -2.09%.
On the same counts, the results for `CC1(C)CC(=O)C=C(C#CC2(O)CCCCC2)C1` are 19% and 1.31%.
In the case of `Cc1nnsc1-c1onc(C)c1C(=O)Nc1cc(Cl)cc(Cl)c1`, the figures for the inhibition in assay [1] and in assay [2] were 15.8% and 13.8%, respectively.
The like results for `O=C(c1ccc(S(=O)(=O)Cc2cc(F)ccc2F)c([N+](=O)[O-])c1)N1CCCCC1` were, in that order, -2.8% and -0.48%.
The like results for `COc1ccc(C(=O)NCC(=O)OCc2c(Cl)cccc2Cl)cc1OC` were, in that order, -0.66% and 1.22%.
On the same counts, the results for `Cc1ncoc1C(=O)NC1CCCc2c1cnn2-c1ccc(C(C)(C)C)cc1` (configuration not stated) are -0.26% and 41.8% (active).
With `O=C(c1ccc(S(=O)(=O)Nc2cccc(C(F)(F)F)c2)cc1)N1CCC1`, the inhibition was -2.7% in assay [1] and -5.66% in assay [2].
The like results for `COc1ccc(C)cc1NC(=O)c1nnn(Cc2cccc(F)c2)c1N` were, in that order, 22.3% and 26.1%.
On the same counts, the results for `CC(=O)c1cccc(NC(=O)c2cc(S(=O)(=O)N3CCOCC3)cs2)c1` are 2.71% and 1.82%.
With `Cn1c(SCC(=O)Nc2ccc(Cl)cc2)nc(O)cc1=O`, the values for the inhibition in assay [1] and in assay [2] were -1.75% and -9.43%, respectively.
The like results for `C/C(=N\NC(N)=S)C1C2C3CC4C5CC(C42)C1C53` (configuration not stated) were, in that order, 28.5% and 30% (active).
For `COc1cccc(NC(=O)CN(C)C(=O)/C=C/c2cn(-c3ccccc3)nc2-c2ccc(OC)c(OC)c2)c1`, the inhibition in assay [1] is 1.39%; in assay [2], -9.23%.
With `COc1cccc(N2CCN(CC(=O)Nc3ccccc3C(=O)NCc3ccccc3)CC2)c1`, the inhibition in assay [1] is -32.3%; in assay [2], 7.53%.
Consider `CC1=C(C(=O)N(C)C)CC(CC(=O)NCCCCc2ccccc2)C(=O)N1Cc1ccc(C(C)(C)C)cc1` (configuration not stated), for which the results for the inhibition in assay [1] and in assay [2] were -10.1% and -1.43%, respectively.
As for `CCc1ccc([C@@H]2CC(=O)[C@@H]3CN(S(=O)(=O)c4ccccc4C)[C@H](c4ccc(Cl)cc4)C[C@@H]3N2S(=O)(=O)c2ccc(C)cc2)cc1`, the inhibition in assay [1] was 15.5%; in assay [2], 4.71%.
Consider `CCn1cc(C(=O)NCc2ccco2)c(=O)c2cc(S(=O)(=O)N3CCCCCC3)ccc21`, for which the inhibition in assay [1] is 20%; in assay [2], 23.5%.
For the molecule `Clc1ccc2nnnc(-c3ccccc3)c2c1`, the inhibition is 65.8% (active) in assay [1] and 68% (active) in assay [2].
With `CCn1nc(C(=O)OCC(=O)c2ccc3c(c2)OCCO3)c2ccccc2c1=O`, the inhibition was -13.9% in assay [1] and -5.51% in assay [2].
As to `C=CC[C@@H](CC(=O)N(CCO)Cc1ccccc1)C(=O)N[C@@H](C)COC(=O)[C@@H](CC=C)Cc1ccc(F)cc1`, the inhibition was 5.89% in assay [1] and -1.92% in assay [2].
The like results for `CSc1ncccc1C(=O)NCc1nnc2ccccn12` were, in that order, 3.35% and -2.69%.
The like results for `N#C/C(C(N)=O)=C1/CCc2ccccc2N1` were, in that order, 21.2% and -2.45%.
For the molecule `CC(=O)c1c(C(C)=O)c(C)n(-c2ccc3ncccc3c2)c1C`, the inhibition in assay [1] is 15.4%; in assay [2] it was 6.55%.
The like results for `CCOC(=O)c1c(NC(=O)COc2cccc3c2CCN(C)C3=O)sc2c1CCC2` were, in that order, -1.43% and 10.2%.
For `Cc1cccc(NC(=O)c2cc(-c3ccccn3)nc3ccccc23)c1C`, the inhibition was -9.5% in assay [1] and 8.29% in assay [2].
`COc1cccc(/C=N/Nc2cc(-n3nc(C)cc3-c3ccccc3)ncn2)c1O`: the inhibition in assay [1] was 28.9%; in assay [2] it was -9.27%.
For `CC1CCCCC12NC(=O)N(CC(=O)N1CCN(Cc3ccc(C#N)cc3)CC1)C2=O` (configuration not stated), the inhibition was -3.89% in assay [1] and 6.63% in assay [2].
With `CCc1ccc(/C=C/c2c([N+](=O)[O-])c(=O)n(C)c(=O)n2C)cc1`, the inhibition was 39.7% in assay [1] and 41.3% (active) in assay [2].
The like results for `COc1cccc(CNC(=O)c2cc3c(c(-c4cccc(-c5cccc(C#N)c5)c4)n2)[C@H](CCO)N(S(=O)C(C)(C)C)C3)c1` (some centres not stated) were, in that order, -23% and 0.36%.
As to `COc1ccc(/C(C)=N/NC(=O)c2cccc(S(=O)(=O)N3CCCC3)c2)c(O)c1`, the figures for the inhibition in assay [1] and in assay [2] were 67.9% (active) and 63.5% (active), respectively.
On the same counts, the results for `CC(=O)Nc1ccc(S(=O)(=O)NCCSCc2ccccc2Cl)cc1` are 12.3% and 17.1%.
